Data from the supplement of paper PMC12282887.
± gives the standard deviation of the averaged measurements.

What was measured:
Assay in all cases: promoter activity interaction Z-score (Lux/OD deviation from empty-vector control); higher = stronger promoter induction by the compound
[1] = system: E. coli BW25113 acrABp lux reporter
How it was run: (§1)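 E. coli BW25113 luxCDABE reporter strains grew at 37°C in 40 µl LB Lennox in 384-well plates, with OD600 and luminescence read every 30 min for 12 h. After integration over 0–8 h for wild type or 1–9 h for deletion strains, wells under 10% of the median growth value were removed. Each score is the Z-transformed residual of growth-normalised luminescence fitted against a control.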

[2] = system: E. coli BW25113 marRABp lux reporter
How it was run: as §1

[3] = system: E. coli BW25113 micFp lux reporter
How it was run: as §1

[4] = system: E. coli BW25113 ompFp lux reporter
How it was run: as §1

[5] = system: E. coli BW25113 robp lux reporter
How it was run: as §1

[6] = system: E. coli BW25113 soxSp lux reporter
How it was run: as §1

[7] = system: E. coli BW25113 tolCp lux reporter
How it was run: as §1

[8] = 18.3 µg/ml, genetic background: wild type
[9] = 18.3 µg/ml, genetic background: ΔmarA
[10] = 18.3 µg/ml, genetic background: Δrob
[11] = 18.3 µg/ml, genetic background: ΔsoxS
[12] = 36.5 µg/ml, genetic background: wild type
[13] = 36.5 µg/ml, genetic background: ΔmarA
[14] = 36.5 µg/ml, genetic background: Δrob
[15] = 36.5 µg/ml, genetic background: ΔsoxS
[16] = 73.1 µg/ml, genetic background: wild type
[17] = 73.1 µg/ml, genetic background: ΔmarA
[18] = 73.1 µg/ml, genetic background: Δrob
[19] = 73.1 µg/ml, genetic background: ΔsoxS
[20] = 146.1 µg/ml, genetic background: wild type
[21] = 146.1 µg/ml, genetic background: ΔmarA
[22] = 146.1 µg/ml, genetic background: Δrob

O=C(O)CN(CCN(CC(=O)O)CC(=O)O)CC(=O)O
promoter activity interaction Z-score [1, 8]: -0.0934 ± 0.22 | promoter activity interaction Z-score [1, 9]: -0.603 ± 0.65 | promoter activity interaction Z-score [1, 10]: -0.36 ± 0.3 | promoter activity interaction Z-score [1, 11]: -0.525 ± 0.13 | promoter activity interaction Z-score [1, 12]: -0.397 ± 0.38 | promoter activity interaction Z-score [1, 13]: -0.546 ± 0.64 | promoter activity interaction Z-score [1, 14]: -0.8 ± 0.08 | promoter activity interaction Z-score [1, 15]: -0.688 ± 0.13 | promoter activity interaction Z-score [1, 16]: -0.174 ± 0.17 | promoter activity interaction Z-score [1, 17]: -0.55 ± 0.59 | promoter activity interaction Z-score [1, 18]: -0.865 ± 0.14 | promoter activity interaction Z-score [1, 19]: -0.724 ± 0.18 | promoter activity interaction Z-score [1, 20]: -0.36 ± 0.21 | promoter activity interaction Z-score [1, 21]: -1.25 ± 0.29 | promoter activity interaction Z-score [1, 22]: 0.682 ± 0.76 | promoter activity interaction Z-score [2, 8]: -0.176 ± 0.11 | promoter activity interaction Z-score [2, 9]: -0.48 ± 0.29 | promoter activity interaction Z-score [2, 10]: -0.224 ± 0.07 | promoter activity interaction Z-score [2, 11]: -0.191 ± 0.04 | promoter activity interaction Z-score [2, 12]: -0.238 ± 0.25 | promoter activity interaction Z-score [2, 13]: -0.327 ± 0.086 | promoter activity interaction Z-score [2, 14]: -0.221 ± 0.16 | promoter activity interaction Z-score [2, 15]: -0.276 ± 0.012 | promoter activity interaction Z-score [2, 16]: -0.3324 ± 0.002 | promoter activity interaction Z-score [2, 17]: -0.545 ± 0.11 | promoter activity interaction Z-score [2, 18]: -0.378 ± 0.066 | promoter activity interaction Z-score [2, 19]: -0.175 ± 0.04 | promoter activity interaction Z-score [2, 20]: 0.543 ± 0.16 | promoter activity interaction Z-score [2, 21]: 1.07 ± 0.021 | promoter activity interaction Z-score [2, 22]: 1.66 ± 0.58 | promoter activity interaction Z-score [3, 8]: 0.0311 ± 0.38 | promoter activity interaction Z-score [3, 9]: 0.0253 ± 0.09 | promoter activity interaction Z-score [3, 10]: -0.0661 ± 0.029 | promoter activity interaction Z-score [3, 11]: 0.33 ± 0.3 | promoter activity interaction Z-score [3, 12]: 0.187 ± 0.43 | promoter activity interaction Z-score [3, 13]: 0.106 ± 0.075 | promoter activity interaction Z-score [3, 14]: -0.0635 ± 0.073 | promoter activity interaction Z-score [3, 15]: 0.413 ± 0.38 | promoter activity interaction Z-score [3, 16]: 0.253 ± 0.014 | promoter activity interaction Z-score [3, 17]: 0.129 ± 0.061 | promoter activity interaction Z-score [3, 18]: 0.0924 ± 0.051 | promoter activity interaction Z-score [3, 19]: 0.66 ± 0.28 | promoter activity interaction Z-score [3, 20]: 1.76 ± 0.36 | promoter activity interaction Z-score [3, 21]: 2.53 ± 1.4 | promoter activity interaction Z-score [3, 22]: 2.95 ± 1.1 | promoter activity interaction Z-score [4, 8]: -0.399 ± 0.35 | promoter activity interaction Z-score [4, 9]: -0.581 ± 0.52 | promoter activity interaction Z-score [4, 10]: -0.522 ± 0.013 | promoter activity interaction Z-score [4, 11]: 0.261 ± 0.35 | promoter activity interaction Z-score [4, 12]: -0.73 ± 0.2 | promoter activity interaction Z-score [4, 13]: -0.519 ± 0.045 | promoter activity interaction Z-score [4, 14]: -0.748 ± 0.082 | promoter activity interaction Z-score [4, 15]: 0.0564 ± 0.85 | promoter activity interaction Z-score [4, 16]: -1.22 ± 0.24 | promoter activity interaction Z-score [4, 17]: -0.836 ± 0.33 | promoter activity interaction Z-score [4, 18]: -0.994 ± 0.2 | promoter activity interaction Z-score [4, 19]: 0.0122 ± 0.85 | promoter activity interaction Z-score [4, 20]: -1.07 ± 0.81 | promoter activity interaction Z-score [4, 21]: -1.23 ± 0.21 | promoter activity interaction Z-score [4, 22]: -1.04 ± 0.81 | promoter activity interaction Z-score [5, 8]: -0.212 ± 0.066 | promoter activity interaction Z-score [5, 9]: -1.05 ± 0.051 | promoter activity interaction Z-score [5, 10]: 0.174 ± 0.67 | promoter activity interaction Z-score [5, 11]: 0.244 ± 0.58 | promoter activity interaction Z-score [5, 12]: -0.656 ± 0.16 | promoter activity interaction Z-score [5, 13]: -0.174 ± 0.088 | promoter activity interaction Z-score [5, 14]: -0.454 ± 0.91 | promoter activity interaction Z-score [5, 15]: 0.113 ± 1.1 | promoter activity interaction Z-score [5, 16]: -0.785 ± 0.22 | promoter activity interaction Z-score [5, 17]: -0.143 ± 0.47 | promoter activity interaction Z-score [5, 18]: -0.796 ± 0.055 | promoter activity interaction Z-score [5, 19]: -0.553 ± 0.47 | promoter activity interaction Z-score [5, 20]: -1.32 ± 0.071 | promoter activity interaction Z-score [5, 21]: -1.53 ± 0.59 | promoter activity interaction Z-score [6, 8]: -0.509 ± 0.063 | promoter activity interaction Z-score [6, 9]: -0.316 ± 0.052 | promoter activity interaction Z-score [6, 10]: -0.315 ± 0.048 | promoter activity interaction Z-score [6, 11]: -0.181 ± 0.14 | promoter activity interaction Z-score [6, 12]: -0.478 ± 0.23 | promoter activity interaction Z-score [6, 13]: -0.479 ± 0.017 | promoter activity interaction Z-score [6, 14]: -0.494 ± 0.011 | promoter activity interaction Z-score [6, 15]: -0.421 ± 0.15 | promoter activity interaction Z-score [6, 16]: -0.487 ± 0.045 | promoter activity interaction Z-score [6, 17]: -0.43 ± 0.35 | promoter activity interaction Z-score [6, 18]: -0.698 ± 0.13 | promoter activity interaction Z-score [6, 19]: -0.236 ± 0.11 | promoter activity interaction Z-score [6, 20]: 1.26 ± 0.066 | promoter activity interaction Z-score [6, 21]: 1.71 ± 1.1 | promoter activity interaction Z-score [6, 22]: 1.4 ± 0.082 | promoter activity interaction Z-score [7, 8]: 0.221 ± 0.32 | promoter activity interaction Z-score [7, 9]: -0.411 ± 0.67 | promoter activity interaction Z-score [7, 10]: -0.43 ± 0.067 | promoter activity interaction Z-score [7, 11]: 0.426 ± 0.54 | promoter activity interaction Z-score [7, 12]: 0.548 ± 0.048 | promoter activity interaction Z-score [7, 13]: -0.02 ± 1 | promoter activity interaction Z-score [7, 14]: -0.146 ± 0.27 | promoter activity interaction Z-score [7, 15]: -0.2 ± 0.11 | promoter activity interaction Z-score [7, 16]: -0.165 ± 0.86 | promoter activity interaction Z-score [7, 17]: -0.102 ± 0.4 | promoter activity interaction Z-score [7, 18]: -0.0689 ± 0.14 | promoter activity interaction Z-score [7, 19]: 0.835 ± 0.86 | promoter activity interaction Z-score [7, 20]: 1.75 ± 0.63 | promoter activity interaction Z-score [7, 21]: 1.55 ± 0.38 | promoter activity interaction Z-score [7, 22]: 1.79 ± 0.72
